Assay [1] can be described thus: qHTS assay to identify small molecule agonists of the estrogen receptor alpha (ER-alpha) signaling pathway in the presence of an antagonist - cell viability counter screen (AID 1259386).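 Further: series mostly up to about 92 µM; cells exposed to compounds for 22 h at 37 °C before the viability read; nearly all actives have a fitted effect of over 30% in size.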 The procedure, abridged:
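Read-out: CellTiter-Fluor fluorescence after 1hr reagent incubation, measured in the same wells as the luciferase readout. VM7Luc4E2 cells were exposed to 15 compound concentrations with 10.0nM ICI-182,780 for 22hr at 37C.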
Background: qHTS replaces the single test concentration by a dilution series.

Assay [2] deals with Progesterone receptor (Homo sapiens) (UniProt P06401). The experiment in a line: qHTS assay to identify small molecule agonists of the progesterone receptor (PR) signaling pathway (AID 1346784; calls by dose curve; further: nearly all actives have a fitted effect of over 30% in size). The procedure, abridged: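 PR-UAS-bla HEK 293T cells carrying a UAS-driven beta-lactamase reporter were seeded in medium with 2% charcoal-stripped FBS, preincubated 6 hr at 37C, then exposed to compounds in DMSO for 16 hr; agonism was read by LiveBLAzer B/G FRET fluorescence.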

A short description of assay [3]: qHTS assay to identify small molecule antagonists of the progesterone receptor (PR) signaling pathway - cell viability counter screen (AID 1346798). Further: series mostly up to about 92 µM; nearly all actives have a fitted effect of over 50% in size. The procedure, abridged: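 PR-UAS-bla HEK293T cells in medium with 2% charcoal-stripped FBS were treated with compounds plus R5020 for 16 hr at 37C. Cell viability was then read by CellTiter-Glo luminescence after 30 min at room temperature in the same wells.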

Assay [4] in a line: qHTS assay to identify small molecule antagonists of the TGF-beta/Smad signaling pathway - cell viability counter screen (AID 1346824). Further: nearly all actives have a fitted effect of over 50% in size. The procedure, abridged:
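Cytotoxicity counter-screen run in the same wells as the beta-lactamase Smad reporter read: CellTiter-Glo luminescence after 30 min at room temperature. HEK 293T SBE-bla cells had 5 hr compound exposure at 37 C with TGF-beta1 (0.25 ng/mL stock).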

Assay [5] is described as follows: qHTS assay to identify small molecule agonists of the TGF-beta/Smad signaling pathway (AID 1346859; active means well fitted activation curve with a large enough effect in the signal ratio in the repeat runs, not every such curve was filed as active; the % refers to the signal ratio; further: series mostly up to about 77 µM). The gist of the method:
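HEK 293T cells stably carrying a beta-lactamase reporter driven by the Smad binding element were seeded overnight, exposed to DMSO-dissolved compounds for 5 hr at 37 C, 5% CO2, then loaded with FRET substrate for 2 hr at room temperature.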

The target of assay [6] is Thyrotropin-releasing hormone receptor (Homo sapiens) (UniProt P34981). The experiment in a line: qHTS assay to identify small molecule agonists of the thyrotropin-releasing hormone receptor (TRHR) signaling pathway (AID 1346891; calls by dose curve; further: series mostly up to about 58 µM). The procedure, abridged:
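TRHR-expressing HEK293 cells were plated 18 h at 37 °C/5% CO2, loaded with calcium dye 2 h at 37 °C, then given compound in DMSO; fluorescence was read kinetically for 3 min at 1 s intervals.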

A short description of assay [7]: Human pregnane X receptor (PXR) small molecule agonists, qHTS cell viability counter screen (AID 1346977). Further: nearly all actives have a fitted effect of over 50% in size. The procedure, abridged:
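PXR-Luc HepG2 cells in medium with 5% charcoal-stripped FBS were pre-incubated 5hr, then exposed to compounds for 24hr at 37C. Viability was read in the same wells by CellTiter-Fluor fluorescence, reagent added after 23hr with a 1hr incubation.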

Assay [8] in a line: Caspase-3/7 induction in HepG2 cells by small molecules, qHTS assay (AID 1346978). Further: nearly all actives have a fitted effect of over 15% in size. The procedure, abridged:
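Caspase-3/7 induction was measured by Caspase-Glo 3/7 luminescence (30 min, room temperature) after a 17 hr compound exposure of wild-type HepG2 cells seeded at 2,000 per well and pre-incubated 5 hr.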

Assay [9] in a line: Caspase-3/7 induction in CHO-K1 cells by small molecules, qHTS cell viability counter screen (AID 1346979). Further: nearly all actives have a fitted effect of over 35% in size. The gist of the method: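 Wild-type CHO-K1 cells were seeded at 1,500 per well, rested 5hr at 37 C, then exposed to compounds in DMSO. After 16hr, CellTiter-Fluor reagent was added and fluorescence read 1hr later as the viability measure.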
Assay [10] in a line: Caspase-3/7 induction in CHO-K1 cells by small molecules, qHTS assay (AID 1346980). Further: nearly all actives have a fitted effect of over 15% in size. The procedure, abridged: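 Luminescent Caspase-Glo 3/7 read (30min, room temperature) quantified apoptosis induction. Cells were wild-type CHO-K1, treated with compound for 17hr at 37 C and 5% CO2.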
The nature of assay [11]: Caspase-3/7 induction in HepG2 cells by small molecules, qHTS cell viability counter screen (AID 1346981). Further: series mostly up to about 92 µM; nearly all actives have a fitted effect of over 30% in size. The gist of the method: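 Fluorescence read-out of live-cell protease activity (CellTiter-Fluor) after 1 hr with reagent. This was measured in the same wells as the caspase-3/7 luminescence, on HepG2 cells exposed to DMSO-dissolved compounds for 16 hr at 37 C.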
The target of assay [12] is Nuclear receptor subfamily 1 group I member 2 (Homo sapiens) (UniProt O75469). Kind of assay: Human pregnane X receptor (PXR) small molecule agonists, qHTS assay (AID 1346982). Further: nearly all actives have a fitted effect of over 35% in size. Further: potency means the concentration at half of the fitted maximal effect. The procedure, abridged:
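HepG2 PXR-Luc reporter line, 5% charcoal-stripped FBS; 5 hr pre-incubation, compound (DMSO) 24 hr at 37 C/5% CO2; ONE-Glo 30 min RT; luminescence read-out.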

Assay [13] deals with Nuclear receptor subfamily 1 group I member 2 (Rattus norvegicus) (UniProt Q9R1A7). The experiment in a line: Rat pregnane X receptor (rPXR) activation by small molecules, qHTS assay (AID 1346983). Further: nearly all actives have a fitted effect of over 20% in size. Particulars: rPXR luciferase reporter cells, One-Glo luminescence, 24 h; stronger effect = higher value. The gist of the method:
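Luminescent readout (One-Glo luciferase, 30 min room temperature) followed 24 hr compound treatment at 37 C of rPXR cells plated 2,000 per well and preincubated 5hr; qHTS format with compounds delivered in DMSO.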

The target in assay [14] is Nuclear receptor subfamily 1 group I member 2 (Homo sapiens) (UniProt O75469). The experiment in a line: Human pregnane X receptor (PXR) activation by small molecules, qHTS assay (AID 1346985). Further: nearly all actives have a fitted effect of over 40% in size. The gist of the method:
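DPX-2 cells (HepG2 co-transfected with a PXR response element and a CYP3A4-promoter luciferase construct) were seeded at 2,000 per well, rested 5 hr at 37C, then exposed to DMSO-dissolved compounds for 24 hr. Activation was read as luciferase luminescence.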

Assay [15] concerns the target Cytochrome P450 2D6 (Homo sapiens) (UniProt P10635). The experiment in a line: Cytochrome P450 Family 2 Subfamily D Member 6 (CYP2D6) small molecule antagonists: luciferase reporter qHTS assay (AID 1671196). Further: nearly all actives have a fitted effect of over 50% in size. Further: potency means the concentration at half of the fitted maximal effect. The procedure, abridged: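 Luminogenic proluciferin substrate, CYP2D6 enzyme; 10 min RT preincubation with compound, NADPH regeneration system added, 1 h RT. Stop/detection reagent, 20 min RT, luminescence read (RLU). Signal proportional to CYP activity.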

Assay [16] deals with Progesterone receptor (Homo sapiens) (UniProt P06401). The experiment in a line: qHTS assay to identify small molecule antagonists of the progesterone receptor (PR) signaling pathway (AID 1346795; active means well fitted inhibition curve with a large enough effect in the signal ratio in the repeat runs, not every such curve was filed as active; the % refers to the signal ratio). The procedure, abridged: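 PR-UAS-bla HEK293T cells carrying a UAS-driven beta-lactamase reporter were plated in medium with 2% charcoal-stripped FBS and rested 6 hr at 37C. Compounds were added with 1 nM R5020 (final) for 16 hr, then FRET substrate loaded 2 hr at room temperature.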

Assay [17] can be described thus: qHTS assay to identify small molecule agonists of the progesterone receptor (PR) signaling pathway - cell viability counter screen (AID 1346799; calls by dose curve; further: nearly all actives have a fitted effect of over 45% in size). The procedure, abridged:
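PR-UAS-bla HEK293T cells, 3,000 per well in medium with 2% charcoal-stripped FBS, were preincubated 6 hr at 37C, then exposed to compounds for 16 hr; viability was read as CellTiter-Glo luminescence after 30 min at room temperature.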

The nature of assay [18]: qHTS assay to identify small molecule agonists of the TGF-beta/Smad signaling pathway - cell viability counter screen (AID 1346829). Further: top concentration of the series differs between compounds; nearly all actives have a fitted effect of over 45% in size. The gist of the method:
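SBE-bla HEK 293T cells plated overnight, compound exposure 5 hr at 37 C. Viability read in the same wells by CellTiter-Glo luminescence after 30 min at room temperature, following the beta-lactamase read.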

Assay [19] addresses Thyrotropin-releasing hormone receptor (Homo sapiens) (UniProt P34981). The experiment in a line: qHTS assay to identify small molecule antagonists of the thyrotropin-releasing hormone receptor (TRHR) signaling pathway (AID 1346877; active means well fitted inhibition curve with a large enough effect in the repeat runs, not every such curve was filed as active; further: series mostly up to about 51 µM). The gist of the method:
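HEK293/TRHR cells, 18 h, 37 °C; Ca2+ dye 2 h; cpd 5 min RT; TRH 1 nM final; fluorescence read 3 min, 1 s intervals; 15 concs, triplicate.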

Results filed as inconclusive are left out. Some compounds were tested as several samples or in several runs, with calls that do not always agree. The source made the active and inactive calls. Unless noted, the call rests on the fitted dose curve; in most records, active means well fitted curve in the direction sought with a large enough effect in the repeat runs; inconclusive means weak or mixed curves; inactive means no such curve, though single readings can be large; an effect the other way counts as inactive or inconclusive.
On the % scale 0 is the no-effect control and ±100 the full control effect.

Nuclear receptor subfamily 1 group I member 2 (Homo sapiens), sequence (O75469 whole entry, looked up): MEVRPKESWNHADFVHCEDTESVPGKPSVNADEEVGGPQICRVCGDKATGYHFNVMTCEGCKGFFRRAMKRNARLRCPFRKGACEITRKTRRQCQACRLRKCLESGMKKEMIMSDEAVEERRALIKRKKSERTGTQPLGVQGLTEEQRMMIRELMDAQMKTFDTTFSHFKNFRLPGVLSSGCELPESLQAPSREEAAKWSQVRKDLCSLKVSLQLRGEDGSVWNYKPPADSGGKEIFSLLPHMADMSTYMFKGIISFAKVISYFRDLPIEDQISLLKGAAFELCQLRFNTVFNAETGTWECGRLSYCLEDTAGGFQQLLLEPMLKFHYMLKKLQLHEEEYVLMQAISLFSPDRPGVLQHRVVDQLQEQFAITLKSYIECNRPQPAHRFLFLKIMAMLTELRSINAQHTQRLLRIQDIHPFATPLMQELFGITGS
Cytochrome P450 2D6 (Homo sapiens), sequence (P10635 whole entry, looked up): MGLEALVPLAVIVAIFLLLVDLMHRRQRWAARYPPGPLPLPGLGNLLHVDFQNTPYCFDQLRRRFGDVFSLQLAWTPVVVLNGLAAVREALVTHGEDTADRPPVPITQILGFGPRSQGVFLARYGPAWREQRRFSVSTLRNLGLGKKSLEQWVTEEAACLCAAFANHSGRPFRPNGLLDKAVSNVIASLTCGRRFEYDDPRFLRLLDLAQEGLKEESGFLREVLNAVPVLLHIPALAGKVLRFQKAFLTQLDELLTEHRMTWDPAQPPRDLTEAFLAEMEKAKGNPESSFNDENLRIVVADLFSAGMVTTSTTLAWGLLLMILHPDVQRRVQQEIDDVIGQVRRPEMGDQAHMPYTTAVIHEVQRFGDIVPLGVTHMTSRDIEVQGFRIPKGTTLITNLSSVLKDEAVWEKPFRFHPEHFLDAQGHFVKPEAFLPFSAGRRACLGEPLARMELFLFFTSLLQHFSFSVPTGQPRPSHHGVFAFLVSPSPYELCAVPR
Progesterone receptor (Homo sapiens), sequence (P06401 whole entry, looked up): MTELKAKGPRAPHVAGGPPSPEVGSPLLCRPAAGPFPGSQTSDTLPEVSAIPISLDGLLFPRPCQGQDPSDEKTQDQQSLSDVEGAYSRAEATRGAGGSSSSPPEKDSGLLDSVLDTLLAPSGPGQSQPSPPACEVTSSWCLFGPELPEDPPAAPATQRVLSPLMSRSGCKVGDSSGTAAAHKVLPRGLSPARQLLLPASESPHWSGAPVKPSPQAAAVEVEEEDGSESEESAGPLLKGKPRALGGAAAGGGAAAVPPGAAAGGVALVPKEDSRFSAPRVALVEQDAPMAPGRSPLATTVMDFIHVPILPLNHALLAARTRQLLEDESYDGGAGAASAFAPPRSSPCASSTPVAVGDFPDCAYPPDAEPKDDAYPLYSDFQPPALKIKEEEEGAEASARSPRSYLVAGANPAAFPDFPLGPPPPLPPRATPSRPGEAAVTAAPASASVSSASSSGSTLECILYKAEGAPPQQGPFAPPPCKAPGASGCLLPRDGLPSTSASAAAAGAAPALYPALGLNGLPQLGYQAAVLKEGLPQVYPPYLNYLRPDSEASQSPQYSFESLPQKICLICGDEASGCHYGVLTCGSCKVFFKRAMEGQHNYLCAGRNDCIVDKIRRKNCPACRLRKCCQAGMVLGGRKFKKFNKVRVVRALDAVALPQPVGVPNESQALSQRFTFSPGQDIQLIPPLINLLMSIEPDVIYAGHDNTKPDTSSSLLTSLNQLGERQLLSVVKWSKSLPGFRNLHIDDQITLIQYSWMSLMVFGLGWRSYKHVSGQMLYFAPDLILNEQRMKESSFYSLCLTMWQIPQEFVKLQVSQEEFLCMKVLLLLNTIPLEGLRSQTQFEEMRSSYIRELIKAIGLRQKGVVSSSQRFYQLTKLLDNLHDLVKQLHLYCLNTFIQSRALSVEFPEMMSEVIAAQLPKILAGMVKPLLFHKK
Thyrotropin-releasing hormone receptor (Homo sapiens), sequence (P34981 whole entry, looked up): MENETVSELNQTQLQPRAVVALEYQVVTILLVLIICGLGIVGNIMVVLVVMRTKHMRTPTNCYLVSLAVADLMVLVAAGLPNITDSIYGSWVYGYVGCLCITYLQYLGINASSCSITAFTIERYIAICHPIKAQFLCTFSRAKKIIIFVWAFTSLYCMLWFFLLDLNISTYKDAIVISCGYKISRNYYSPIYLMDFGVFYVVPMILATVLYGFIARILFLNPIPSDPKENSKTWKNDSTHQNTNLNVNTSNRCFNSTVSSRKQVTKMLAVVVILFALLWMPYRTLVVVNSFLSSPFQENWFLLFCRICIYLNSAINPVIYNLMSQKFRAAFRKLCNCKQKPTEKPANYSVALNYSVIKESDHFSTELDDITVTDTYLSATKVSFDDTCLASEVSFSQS
Nuclear receptor subfamily 1 group I member 2 (Rattus norvegicus), sequence (Q9R1A7 whole entry, looked up): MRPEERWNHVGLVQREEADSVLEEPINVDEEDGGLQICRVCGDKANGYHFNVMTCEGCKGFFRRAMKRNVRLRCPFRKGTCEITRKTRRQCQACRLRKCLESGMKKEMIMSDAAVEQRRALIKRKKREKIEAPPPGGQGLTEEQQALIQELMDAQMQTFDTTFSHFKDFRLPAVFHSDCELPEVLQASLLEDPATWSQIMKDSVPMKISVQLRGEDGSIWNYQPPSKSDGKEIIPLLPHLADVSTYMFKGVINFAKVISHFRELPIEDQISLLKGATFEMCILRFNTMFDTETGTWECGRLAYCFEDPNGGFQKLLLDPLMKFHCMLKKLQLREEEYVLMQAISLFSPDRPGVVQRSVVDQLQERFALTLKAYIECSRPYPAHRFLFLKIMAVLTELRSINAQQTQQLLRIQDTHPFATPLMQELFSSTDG

Take `N[C@H](Cc1c[nH]c2ccccc12)C(=O)O`: the Potency entry in [1], in [2], in [7], in assay [8], in assay [9] and in assay [11] was “inactive” in each case. The Potency result in assay [12] and in [15] was “inactive” each time. Further, the call in assay [3], in [4], in assay [5], in [6], in assay [10] and in assay [14] was inactive. In addition, the max activation in [13] is -2.63% (inactive).
As for `C=CC(C)CCCC(C)(C)O` (centres undefined), the Potency result in [1], in assay [2], in assay [16], in assay [7], in [9] and in [11] was “inactive” throughout. For the same compound, the Potency entry in [12] is “inactive”. Besides, the result in assay [17], in assay [4], in assay [18], in assay [5] and in assay [10] was inactive. In addition, the Potency in assay [15] is 31.7 µM (active).
`N#Cc1ccccc1`: the Potency result in assay [1], in assay [2], in assay [7], in [9], in assay [11] and in [15] was “inactive” in each case. Also, the call in assay [3], in assay [17], in assay [4], in assay [18], in assay [5] and in assay [19] was inactive. For the same compound, the call in assay [6] and in assay [10] was inactive.
Take `O=C(O)CCCCCCCCC(=O)O`: the Potency result in [1], in assay [2], in [7], in assay [9], in assay [11] and in [15] was “inactive” in each case. In addition, the compound was classed as inactive in assay [3], in [17], in assay [4], in [5], in [19] and in assay [6]. In assay [10], the call was inactive.
As for `CCCCCCCO`, the Potency result in [1], in assay [2], in assay [16], in assay [7], in assay [8] and in assay [9] was “inactive” in each case. In addition, the Potency result in assay [11], in assay [12] and in [15] was “inactive” each time. The outcome in assay [4], in [5], in assay [19], in [6] and in assay [10] was inactive.
`CC(C)CC(C)O` (centres undefined): the Potency result in assay [1], in assay [2], in assay [7], in assay [8], in [9] and in [11] was “inactive” in each case. The Potency entry in [15] is “inactive”. Further, the result in [17], in [4], in assay [18], in assay [5] and in assay [10] was inactive.
Take `CC(C)c1cccc(C(C)C)c1`: the Potency result in assay [1], in [7], in [9], in assay [11], in assay [12] and in [15] was “inactive” throughout. Further, the call in assay [3], in [4], in assay [5] and in assay [10] was inactive.
For the compound `C=CC[N+](C)(C)CC=C`, the Potency result in [1], in [2], in assay [7], in assay [9], in assay [11] and in assay [15] was “inactive” each time. For the same compound, the compound was called inactive in assay [17], in assay [4], in assay [18], in assay [5], in [6] and in assay [10]. Besides, in [12], the Potency is 54.9 µM (active) and inactive.
In the case of `C=CCc1ccc(OC)c(OC)c1`, the Potency entry in assay [1], in assay [7], in [8], in assay [9], in assay [11] and in assay [15] was “inactive” throughout. In addition, the compound was called inactive in [3], in assay [17], in assay [4], in [18], in [5] and in [10].
Take `NCCN1CCNCC1`: the Potency result in assay [1], in assay [2], in assay [7], in [8], in [9] and in [11] was “inactive” throughout. The compound was classed as inactive in assay [17], in assay [4], in assay [18], in assay [5] and in assay [10].
As for `O=S(=O)(O)c1ccccc1`, the Potency entry in assay [1], in assay [2], in assay [7], in [9] and in [11] was “inactive” throughout. The outcome in assay [3], in assay [17], in assay [4], in assay [5], in assay [19] and in assay [6] was inactive. The outcome in assay [10] was inactive.

These data come from PubChem BioAssay (Tox21).
